# Screening data (PubChem BioAssay)
# DT40 TDP1 CPT = growth inhibition of DT40 Tdp1-/-;hTDP1 cells with camptothecin (screen for TDP1 inhibitors). chicken DT40 Tdp1-/-;hTDP1 cells + 20 nM CPT, ATP luminescence, 48 h. 420,000 tested, 12% active. Potency, µM (doses to about 46.2 µM), for inactives: top-dose activity change, negative = growth inhibition, usual class: inhibitors; further: potency means the concentration at half of the fitted maximal effect; nearly all actives have a fitted effect of over 55% in size
#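 Chicken DT40 Tdp1-/- cells complemented with human TDP1, 400 cells/well, exposed to compounds plus 20 nM camptothecin for at least 48 h at 37 C; viability read as ATP content by CellTiter-Glo luminescence.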
# ELG1 repair inh = blocks ELG1-dependent DNA repair in HEK293T cells; AID 504467; 330,000 tested, 2.3% active; HEK293T ELG1-luciferase reporter, luminescence, 16 h; DNA damage induced by 5-fluorouridine; Potency, µM (top dose mostly 46.1 µM), inactives show at the highest dose activity change, negative = inhibition, actives largely listed as inhibitors; further: potency means the concentration at half of the fitted maximal effect; nearly all actives have a fitted effect of over 55% in size
#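 Overnight (16 hr) co-exposure of 2,000 cells/well to 5-fluorouridine and compound at 37 °C preceded detection. Luciferase was quantified via ONE-Glo luminescence; loss of signal denotes inhibition.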
# Giardia kill = Giardia lamblia killing; Giardia lamblia trophozoite viability; activity change, % at 7.66 µM, hits read low; 340,000 tested, 0.15% active; in the data active means activity change below about -80%; inconclusive means between about -30% and that limit;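 further: parasites exposed to compound for two days anaerobically before the ATP read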
#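 Compounds were tested on trophozoites seeded at 100 cells/well and held 48 hrs at 37 deg C anaerobically. An ATP-based luminescent kit measured the remaining live cells.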
# TDP1 cell noCPT = qHTS for Inhibitors of human tyrosyl-DNA phosphodiesterase 1 (TDP1): qHTS in cells in absence of CPT; DT40 Tdp1-/- hTDP1 cells, no CPT, ATP luminescence, 48 h; Potency, µM (highest dose often 46.2 µM), without a hit: at the top dose activity change, negative = growth inhibition, usual class: inhibitors; 420,000 tested, 15% active; AID 686978, 2013; further: potency means the concentration at half of the fitted maximal effect; nearly all actives have a fitted effect of over 55% in size
#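 Readout: luminescence from CellTiter-Glo after 30 min in the dark at RT. Cells: DT40 Tdp1-/- with stable hTDP1, 400/well. Exposure: compounds alone, ≥48 hr, 37 °C.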
# IL1B secr inh = inflammasome signaling inhibition, IL-1 beta readout | AID 743279 | THP-1 LPS/ATP IL-1B secretion, AlphaLISA, 16 h; active compounds read low | 360,000 tested, 4.7% active | activity change, % at 57.5 µM; in the data active means activity change below about -50%; inconclusive means mostly about -30% to -49%
#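 THP-1 cells pretreated 1 hr with compounds (up to 57.5 uM final), then stimulated with LPS (250 ng/mL final) plus ATP (1.25 mM final); secreted IL-1B measured by AlphaLISA after 16 hr, decreased signal indicating inhibition.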
# TDP1 inh = TDP1 (human) enzyme inhibition | Q9NUW8 | 350,000 tested, 0.28% active | recombinant TDP1, AlphaScreen DNA substrate cleavage | Potency, µM (top dose mostly 130 µM), inactives show top-dose activity change, negative = inhibition, most hits filed as inhibitors; further: potency means the concentration at half of the fitted maximal effect; nearly all actives have a fitted effect of over 40% in size
# Target sequence (Q9NUW8 whole entry, looked up): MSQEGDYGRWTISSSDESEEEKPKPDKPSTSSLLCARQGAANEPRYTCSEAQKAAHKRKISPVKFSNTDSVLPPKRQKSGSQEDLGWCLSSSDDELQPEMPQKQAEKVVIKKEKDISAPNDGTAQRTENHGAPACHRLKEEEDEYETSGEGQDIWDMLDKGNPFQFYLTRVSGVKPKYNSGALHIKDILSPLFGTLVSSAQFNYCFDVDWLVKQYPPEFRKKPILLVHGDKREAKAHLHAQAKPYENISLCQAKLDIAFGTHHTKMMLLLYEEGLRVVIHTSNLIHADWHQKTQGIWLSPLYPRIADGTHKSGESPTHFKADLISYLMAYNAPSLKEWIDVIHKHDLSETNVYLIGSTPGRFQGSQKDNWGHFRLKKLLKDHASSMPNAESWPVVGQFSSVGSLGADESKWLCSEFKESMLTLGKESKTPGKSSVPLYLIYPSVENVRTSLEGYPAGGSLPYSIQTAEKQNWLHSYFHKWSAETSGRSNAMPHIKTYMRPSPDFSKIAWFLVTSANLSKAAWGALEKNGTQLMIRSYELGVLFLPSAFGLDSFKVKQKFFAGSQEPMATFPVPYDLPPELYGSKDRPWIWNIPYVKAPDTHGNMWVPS
#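 Recombinant human Tdp1 (E. coli-expressed, 1 nM final) preincubated with compounds 15 min at room temperature, then 5'-biotin/3'-phosphotyrosine-FITC DNA substrate (15 nM final) added for 5 min. AlphaScreen beads (10 ug/ml final) added 10 min; cleavage lowers signal.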
# Starred values were filed as active, the others as inactive; u = inconclusive; x = not tested or not shown; ! = a repeat was not active; [ ] = another dose, or the depositor's remark. Sampled rows, rich in hits. Any-hit rate of the full collection: about 19%. Unless noted, the call rests on the fitted dose curve; in most records, active means well fitted curve in the direction sought with a large enough effect; inconclusive means small, poorly fitted or top-dose-only effect, or another doubt; inactive means no such curve, though single readings can be large; an effect the other way counts as inactive or inconclusive. On the % scale 0 is the no-effect control and ±100 the full control effect.
SMILES,DT40 TDP1 CPT,ELG1 repair inh,Giardia kill,TDP1 cell noCPT,IL1B secr inh,TDP1 inh
CCOc1ccc(NC(=O)Cn2c(=O)n(-c3ccccc3)c(=O)c3ccc(C(=O)NCc4ccc5c(c4)OCO5)cc32)cc1,21µM*,x,x,21µM*,x,0%
Cc1cc(C)c2cc3c(N)c(C(=O)N4CCOCC4)sc3nc2c1,-8%,5%,0,u,-76*,-1%
CCN(CC)c1ncn(Cc2c(Cl)cccc2Cl)c2ncnc1-2,u,9%,-9,15µM*,-7,-4%
CCC(C)[C@H](NC(=O)Nc1ccc(C)cc1C)C(=O)O (some centres undefined),12µM*,3%,11,-61%,10,x
C[C@@H]1CN([C@@H](C)CO)S(=O)(=O)c2ccc(Br)cc2O[C@H]1CN(C)Cc1ccncc1,u,x,x,u,-27,x
CCCN1CCN(C(=O)c2cc(COc3ccc4ncccc4c3)on2)CC1,23µM*,-27%,-2,9.2µM*,-6,x
CCOc1cccc(C(=O)Nc2cccc(-c3nnc(-c4ccccc4)o3)c2)c1,15µM*,9.2µM*,-7,18µM*,-73*,3%
Cc1cc(N2CCN(Cc3ccccc3)CC2)n2nc(C)c(-c3ccccc3)c2n1,15µM*,u,13,18µM*,2,1%
O=C(O)c1nn(CC(=O)N2CCC(Cc3ccccc3)CC2)c(=O)c2ccccc12,-20%,5%,4,u,-13,x
CSCCC(NC(=O)c1cccc(C)c1)C(=O)OCC(=O)Nc1c(C)nn(-c2ccccc2)c1C (centres undefined),3%,5%,-15,-22%,33,x
O=C(CSc1nc2cc3ccccc3cc2[nH]1)Nc1ccc(F)cc1,u,x,15,23µM*,-4,3%
CCOC(=O)[C@]12CCC=C1N(Cc1ccc(Cl)cc1Cl)C(=O)[C@H](CC(=O)NCc1cccs1)C2,u,x,x,21µM*,-61*,x
Cc1ccc(-c2nonc2NC(=O)c2ccc(F)cc2)cc1C,u,x,x,-74%,x,9%
CCN(CC)c1ncnc2sc3c(c12)CCC3,u,15µM*,-19,u,0,0%
CNC(=O)c1ccc(Nc2nnc(-c3ccc(C(N)=O)cc3)c3ccccc23)cc1,3%,1%,28,3%,8,x
O=C(Nc1ccccc1)c1ccc(CN2CCc3ccccc3C2)cc1,-17%,u,6,-30%,-4,1%
COc1ccc(OCC2c3cc(OC)c(OC)cc3CCN2C(=O)c2c(F)cccc2F)cc1 (centres undefined),-22%,x,x,u,x,8%
COCC(=O)N1CCC2(CCCN(C(=O)Nc3ccc(OC)cc3)C2)CC1,2%,x,x,-4%,x,x
COc1ccc(SCC(CC(C)C)N2CCN(C)CCC2=O)cc1 (centres undefined),x,x,21,x,x,3%
O=C(Nc1ccc2c(c1)OCO2)c1cc(C2CCCN(C(=O)C3CCCCC3)C2)on1 (centres undefined),23µM*,x,x,u,-22,x
CC(=O)Nc1cc(NC(C)=O)cc(-c2nc3ccccc3[nH]2)c1,8.2µM*!,-11%,-1,5.8µM*!,13,6%
Cc1cc(C(=O)O)ccc1-n1c(C)cc(/C=C(/C#N)C(=O)Nc2ccccc2)c1C,-27%,1%,10,-34%,-66*,x
Cc1ccc(Cl)cc1N1CCN(S(=O)(=O)c2c(C)[nH]c(C)c2C(=O)N2CCCCC2)CC1,16µM*,u,-12,u,u,9%
CCN1CCN(c2nc(N)c([N+](=O)[O-])c(Nc3ccc(C)c(C)c3)n2)CC1,u,-13%,3,16µM*,11,3%
CCCn1c(CN2CCN(c3cccc(Cl)c3)CC2)nc2c1c(=O)n(C)c(=O)n2C,5.8µM*,u,3,6.5µM*,25,4%
SMILES,DT40 TDP1 CPT,ELG1 repair inh,Giardia kill,TDP1 cell noCPT,IL1B secr inh,TDP1 inh
CCCOc1ccc(C(=O)Nc2ccc(NC(=O)c3cccc(Cl)c3)cc2)cc1,-10%,x,x,-22%,x,4%[12.3 µM]
CCOC(=O)N1CCC(n2c(SCC(=O)OCc3ccccc3)nc3ccsc3c2=O)CC1,-24%,23µM*,-9,-22%,-7,1%
COc1ccccc1C1CC(c2ccccc2)=NN1S(=O)(=O)c1ccccc1 (centres undefined),u,23µM*,-23,-24%,15,x
COc1cccc(CNC(=O)[C@@H]2CCCN2C(=O)[C@H]2CCCCN2C(=O)c2cccc3ccccc23)c1,u,x,x,u,-8,x
O=C(O)C1c2ccccc2C(=O)N(Cc2ccc(F)cc2)C1c1ccncc1 (centres undefined),0%,0%,-1,-19%,23,-1%
COc1ccc(N(C(=O)c2cnccn2)C(C(=O)NC2CCCCC2)c2ccc(O)cc2)cc1 (centres undefined),-7%,-12%,7,-4%,7,5%
O=C(CC(SCCO)c1ccc(F)cc1)c1ccco1 (centres undefined),18µM*,-16%,-6,16µM*,-27,-4%
CCN1C(=O)[C@H]2[C@H]3CN=C(SCc4ccc(C)cc4)N3[C@@](CC)(C(=O)OC)[C@H]2C1=O,u,20%,7,u,18,-2%[56.1 µM]
CCN(C(=O)CSc1nnc(CNc2cccc(OC)c2)n1C1CCCCC1)C1CCS(=O)(=O)C1 (centres undefined),-12%,-3%,-15,u,7,5%
CCc1ccccc1N(C)C(=O)Cn1cnc2sc(C)c(S(=O)(=O)N3CCC(C)CC3)c2c1=O,-20%,x,x,-2%,x,9%
CCc1ccc(-n2cnc3cc(C(=O)NCc4ccc(C)cc4)ccc32)cc1,15µM*,x,x,15µM*,x,16%
CN(C)CCNC(=O)C(=O)Nc1ccc2c(c1)N(S(=O)(=O)c1cccs1)CCC2,16µM*,u,-12,7.3µM*,-29,x
NS(=O)(=O)c1ccc(NC(=O)CSc2nc3ccccc3nc2N2CCOCC2)cc1,13%,-5%,13,u,-19,x
N#C/C(C(=O)Nc1ccc(Cl)cc1)=C(/S)Nc1ccccc1,15µM*,-12%,-3,12µM*,u,x
S=C(NCCc1ccccc1)N1CCN(C(=S)NCCc2ccccc2)CC1,-8%,u,4,-9%,7,-4%
Cc1cc(C)cc(-n2c(C)cc(/C=N/NC(=O)CSc3ncccn3)c2C)c1,26µM*,-14%,-7,u,1,8%
Cc1cc(C)cc(NC(=O)C2CCN(c3cc(C)nc4c(-c5ccc(Cl)cc5)c(C)nn34)CC2)c1,4%,x,x,-6%,x,-1%
Cc1nc2c(-c3ccc(F)cc3)c(C)nn2c(C)c1CCC(=O)N1CCN(c2ccccc2)CC1,18µM*,-1%,4,u,-14,2%
